# Columns and labels:
# Assay in all cases: DAPPL (digital affinity profiling via proximity ligation, sequencing); 10 mM Tris-HCl pH 7.5, 50 mM NaCl, 1 mM DTT, 4% glycerol, room temperature, 30 min; GST-TFs on glutathione beads, 16-mer random dsDNA library, 0.1% formaldehyde crosslink after washing; high values mean tight binding
# FEV = target: T1, FEV (Homo sapiens, UniProt Q99581 1-238); conditions: protein: recombinant; tags: N-terminal GST; dsDNA, one strand shown
# T1 sequence: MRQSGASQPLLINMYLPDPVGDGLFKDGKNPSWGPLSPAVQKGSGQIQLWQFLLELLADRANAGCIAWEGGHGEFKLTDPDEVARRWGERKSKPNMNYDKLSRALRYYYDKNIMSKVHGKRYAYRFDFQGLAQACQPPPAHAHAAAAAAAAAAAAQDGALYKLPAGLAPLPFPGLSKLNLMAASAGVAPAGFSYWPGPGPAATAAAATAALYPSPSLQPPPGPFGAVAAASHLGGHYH
# Outline: (§1)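 Yeast served to express human transcription factors as GST fusions, which were then captured on glutathione beads and labelled with DNA barcodes. Pooled with a tag-only sample, they were incubated with 200 nmole of a 16-mer random double-stranded DNA library for 30 min at room temperature in Tris/NaCl/DTT/glycerol buffer, washed, crosslinked with 0.1% formaldehyde, ligated by proximity, amplified by PCR and sequenced. Dividing each hexamer's read frequency for a factor by its frequency for the tag-only sample gives the binding signal.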
# ETV5 = ETV5 (Homo sapiens, UniProt P41161 1-510); conditions: protein: recombinant; tags: N-terminal GST; dsDNA, one strand shown
# Outline: as §1
# HSF1 = HSF1 (Homo sapiens, UniProt Q00613 1-529); conditions: protein: recombinant; tags: N-terminal GST; chain copies: 3; dsDNA, one strand shown
# Outline: as §1
# SPIC = target: T2, SPIC (Homo sapiens, UniProt Q8N5J4 1-248); conditions: protein: recombinant; tags: N-terminal GST; dsDNA, one strand shown
# T2 sequence: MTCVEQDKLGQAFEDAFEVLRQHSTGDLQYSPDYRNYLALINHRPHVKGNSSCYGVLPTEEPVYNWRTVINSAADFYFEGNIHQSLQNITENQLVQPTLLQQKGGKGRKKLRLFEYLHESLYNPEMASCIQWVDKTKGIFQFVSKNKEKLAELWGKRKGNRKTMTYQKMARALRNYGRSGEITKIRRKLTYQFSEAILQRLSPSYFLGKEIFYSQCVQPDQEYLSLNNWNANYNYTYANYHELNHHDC
# Outline: as §1
# ELF4 = ELF4 (Homo sapiens, UniProt Q99607 1-663); conditions: protein: recombinant; tags: N-terminal GST; dsDNA, one strand shown
# Outline: as §1
# ELK4 = target: T3, ELK4 (Homo sapiens, UniProt P28324-2 1-405); conditions: protein: recombinant; tags: N-terminal GST; dsDNA, one strand shown
# T3 sequence: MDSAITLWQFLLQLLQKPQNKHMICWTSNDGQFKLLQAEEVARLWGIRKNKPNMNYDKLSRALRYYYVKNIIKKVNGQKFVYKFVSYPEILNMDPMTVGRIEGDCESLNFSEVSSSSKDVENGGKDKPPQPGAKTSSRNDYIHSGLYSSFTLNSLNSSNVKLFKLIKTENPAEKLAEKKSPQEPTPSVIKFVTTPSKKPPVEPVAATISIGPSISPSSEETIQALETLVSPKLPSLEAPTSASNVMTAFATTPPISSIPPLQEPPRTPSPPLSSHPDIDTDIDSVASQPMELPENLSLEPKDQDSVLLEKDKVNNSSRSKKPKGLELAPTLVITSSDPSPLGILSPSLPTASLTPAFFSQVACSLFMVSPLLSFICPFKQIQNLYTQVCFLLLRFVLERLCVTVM
# Outline: as §1
# ETV2 = target: T4, ETV2 (Homo sapiens, UniProt O00321 1-342); conditions: protein: recombinant; tags: N-terminal GST; dsDNA, one strand shown
# T4 sequence: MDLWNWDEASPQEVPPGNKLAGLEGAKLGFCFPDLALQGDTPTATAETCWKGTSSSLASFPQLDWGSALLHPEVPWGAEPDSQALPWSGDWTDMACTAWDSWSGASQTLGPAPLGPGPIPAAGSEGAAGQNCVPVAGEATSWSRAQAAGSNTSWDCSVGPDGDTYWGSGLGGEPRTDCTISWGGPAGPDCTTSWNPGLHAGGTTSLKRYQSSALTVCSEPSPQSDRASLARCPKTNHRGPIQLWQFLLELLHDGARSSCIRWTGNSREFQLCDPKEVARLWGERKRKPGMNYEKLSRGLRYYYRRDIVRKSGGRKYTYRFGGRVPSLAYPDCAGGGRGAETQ
# Outline: as §1
# ELF3 = target: T5, ELF3 (Homo sapiens, UniProt P78545 1-371); conditions: protein: recombinant; tags: N-terminal GST; dsDNA, one strand shown
# T5 sequence: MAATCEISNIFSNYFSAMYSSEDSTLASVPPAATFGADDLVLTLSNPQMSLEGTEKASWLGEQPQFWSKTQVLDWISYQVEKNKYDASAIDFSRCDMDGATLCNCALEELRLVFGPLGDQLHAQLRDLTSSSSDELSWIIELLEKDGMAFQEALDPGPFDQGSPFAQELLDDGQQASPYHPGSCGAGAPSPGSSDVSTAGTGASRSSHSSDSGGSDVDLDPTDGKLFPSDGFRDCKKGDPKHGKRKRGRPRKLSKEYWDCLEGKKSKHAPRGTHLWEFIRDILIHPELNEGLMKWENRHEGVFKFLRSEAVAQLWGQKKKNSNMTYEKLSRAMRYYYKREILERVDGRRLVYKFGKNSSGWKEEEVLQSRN
# Outline: as §1
# CRX = CRX (Homo sapiens, UniProt O43186 1-299); conditions: protein: recombinant; tags: N-terminal GST; dsDNA, one strand shown
# Outline: as §1
# ETV1 = ETV1 (Homo sapiens, UniProt P50549 1-477); conditions: protein: recombinant; tags: N-terminal GST; dsDNA, one strand shown
# Outline: as §1
# ERF = target: T6, ERF (Homo sapiens, UniProt P50548 1-548); conditions: protein: recombinant; tags: N-terminal GST; dsDNA, one strand shown
# T6 sequence: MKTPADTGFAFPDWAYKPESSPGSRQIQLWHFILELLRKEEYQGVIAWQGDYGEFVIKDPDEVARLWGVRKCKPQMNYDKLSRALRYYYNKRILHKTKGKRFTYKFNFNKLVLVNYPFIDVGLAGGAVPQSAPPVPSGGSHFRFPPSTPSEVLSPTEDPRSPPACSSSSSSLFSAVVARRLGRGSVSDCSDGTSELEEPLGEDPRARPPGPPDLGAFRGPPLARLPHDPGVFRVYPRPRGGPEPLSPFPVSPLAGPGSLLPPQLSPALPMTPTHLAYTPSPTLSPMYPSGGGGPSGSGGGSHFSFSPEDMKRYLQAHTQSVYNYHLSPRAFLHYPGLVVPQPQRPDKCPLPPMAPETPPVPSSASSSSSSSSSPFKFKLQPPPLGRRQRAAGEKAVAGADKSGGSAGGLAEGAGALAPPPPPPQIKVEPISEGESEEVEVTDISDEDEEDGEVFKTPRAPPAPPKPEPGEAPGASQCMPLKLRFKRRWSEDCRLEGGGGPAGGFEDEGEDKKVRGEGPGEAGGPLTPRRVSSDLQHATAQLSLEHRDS
# Outline: as §1
# ETV3L = target: T7, ETV3L (Homo sapiens, UniProt Q6ZN32 1-361); conditions: protein: recombinant; tags: N-terminal GST; dsDNA, one strand shown
# T7 sequence: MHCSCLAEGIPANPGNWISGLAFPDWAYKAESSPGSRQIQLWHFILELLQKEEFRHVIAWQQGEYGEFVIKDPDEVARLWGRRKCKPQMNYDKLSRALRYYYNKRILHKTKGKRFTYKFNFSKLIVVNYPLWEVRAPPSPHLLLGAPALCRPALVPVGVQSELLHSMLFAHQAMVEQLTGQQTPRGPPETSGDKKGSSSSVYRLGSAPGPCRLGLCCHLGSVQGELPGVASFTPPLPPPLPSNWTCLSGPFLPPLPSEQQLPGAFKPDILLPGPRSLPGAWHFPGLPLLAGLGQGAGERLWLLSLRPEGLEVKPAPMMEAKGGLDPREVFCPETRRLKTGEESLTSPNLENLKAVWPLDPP
# Outline: as §1
# ETS2 = target: T8, ETS2 (Homo sapiens, UniProt P15036 1-469); conditions: protein: recombinant; tags: N-terminal GST; dsDNA, one strand shown
# T8 sequence: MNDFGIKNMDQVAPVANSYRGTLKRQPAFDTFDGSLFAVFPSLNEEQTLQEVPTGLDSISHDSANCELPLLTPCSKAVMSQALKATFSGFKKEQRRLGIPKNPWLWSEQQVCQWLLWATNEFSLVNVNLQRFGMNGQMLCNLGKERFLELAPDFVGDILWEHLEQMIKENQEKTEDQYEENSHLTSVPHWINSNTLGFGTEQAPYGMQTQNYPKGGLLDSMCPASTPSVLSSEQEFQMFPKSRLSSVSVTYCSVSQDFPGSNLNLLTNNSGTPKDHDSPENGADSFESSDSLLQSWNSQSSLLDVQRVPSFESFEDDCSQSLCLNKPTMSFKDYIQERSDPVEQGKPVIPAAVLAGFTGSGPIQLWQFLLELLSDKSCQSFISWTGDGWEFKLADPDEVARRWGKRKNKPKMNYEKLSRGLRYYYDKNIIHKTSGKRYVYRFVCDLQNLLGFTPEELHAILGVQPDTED
# Outline: as §1
# SPDEF = target: T9, SPDEF (Homo sapiens, UniProt O95238 1-335); conditions: protein: recombinant; tags: N-terminal GST; dsDNA, one strand shown
# T9 sequence: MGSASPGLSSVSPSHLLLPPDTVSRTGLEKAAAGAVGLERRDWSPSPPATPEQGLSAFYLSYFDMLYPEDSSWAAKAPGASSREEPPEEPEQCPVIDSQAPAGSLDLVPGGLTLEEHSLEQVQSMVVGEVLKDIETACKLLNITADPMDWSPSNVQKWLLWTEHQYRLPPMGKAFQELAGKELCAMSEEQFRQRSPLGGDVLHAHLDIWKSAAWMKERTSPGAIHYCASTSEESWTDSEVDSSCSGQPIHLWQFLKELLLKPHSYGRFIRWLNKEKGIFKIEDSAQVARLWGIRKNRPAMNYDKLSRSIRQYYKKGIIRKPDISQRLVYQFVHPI
# Outline: as §1
# ETV7 = target: T10, ETV7 (Homo sapiens, UniProt Q9Y603 1-341); conditions: protein: recombinant; tags: N-terminal GST; dsDNA, one strand shown
# T10 sequence: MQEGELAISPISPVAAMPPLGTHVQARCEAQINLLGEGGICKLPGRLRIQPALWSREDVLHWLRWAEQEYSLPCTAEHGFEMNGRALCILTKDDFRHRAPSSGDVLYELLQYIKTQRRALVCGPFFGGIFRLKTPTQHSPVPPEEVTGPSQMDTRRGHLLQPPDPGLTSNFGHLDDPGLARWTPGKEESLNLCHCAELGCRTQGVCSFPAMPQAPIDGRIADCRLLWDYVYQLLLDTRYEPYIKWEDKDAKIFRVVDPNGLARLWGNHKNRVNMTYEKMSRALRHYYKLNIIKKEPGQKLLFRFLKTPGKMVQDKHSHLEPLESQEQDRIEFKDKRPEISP
# Outline: as §1
# ELF5 = target: T11, ELF5 (Homo sapiens, UniProt Q9UKW6-2 1-255); conditions: protein: recombinant; tags: N-terminal GST; dsDNA, one strand shown
# T11 sequence: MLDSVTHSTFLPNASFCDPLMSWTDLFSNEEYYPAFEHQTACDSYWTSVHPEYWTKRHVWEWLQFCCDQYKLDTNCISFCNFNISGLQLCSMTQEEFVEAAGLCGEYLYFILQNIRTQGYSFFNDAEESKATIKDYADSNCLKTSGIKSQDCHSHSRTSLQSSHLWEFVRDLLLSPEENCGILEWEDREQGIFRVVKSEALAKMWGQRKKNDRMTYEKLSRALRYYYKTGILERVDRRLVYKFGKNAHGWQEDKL
# Outline: as §1
# ETV3 = target: T12, ETV3 (Homo sapiens, UniProt P41162-2 1-143); conditions: protein: recombinant; tags: N-terminal GST; dsDNA, one strand shown
# T12 sequence: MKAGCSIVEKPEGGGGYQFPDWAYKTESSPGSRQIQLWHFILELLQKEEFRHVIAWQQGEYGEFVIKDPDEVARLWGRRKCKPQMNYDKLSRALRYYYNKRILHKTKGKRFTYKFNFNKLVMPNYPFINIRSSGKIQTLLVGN
# Outline: as §1
# ETV6 = ETV6 (Homo sapiens, UniProt P41212 1-452); conditions: protein: recombinant; tags: N-terminal GST; dsDNA, one strand shown
# Outline: as §1
# ETV5, sequence (P41161 whole entry): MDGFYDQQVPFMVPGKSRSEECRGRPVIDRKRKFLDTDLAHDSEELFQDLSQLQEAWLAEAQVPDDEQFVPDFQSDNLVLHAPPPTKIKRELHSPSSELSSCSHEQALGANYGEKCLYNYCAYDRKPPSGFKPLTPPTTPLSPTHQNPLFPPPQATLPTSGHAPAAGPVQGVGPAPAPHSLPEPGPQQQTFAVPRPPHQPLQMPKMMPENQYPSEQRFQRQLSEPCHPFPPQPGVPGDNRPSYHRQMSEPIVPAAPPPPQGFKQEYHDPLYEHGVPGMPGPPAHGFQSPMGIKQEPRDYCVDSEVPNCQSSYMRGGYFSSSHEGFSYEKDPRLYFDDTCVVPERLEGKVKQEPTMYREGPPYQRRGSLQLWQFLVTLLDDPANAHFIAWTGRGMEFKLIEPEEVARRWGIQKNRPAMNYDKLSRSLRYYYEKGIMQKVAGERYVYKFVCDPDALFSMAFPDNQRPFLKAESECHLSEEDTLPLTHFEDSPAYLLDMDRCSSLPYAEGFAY
# ETV6, sequence (P41212 whole entry): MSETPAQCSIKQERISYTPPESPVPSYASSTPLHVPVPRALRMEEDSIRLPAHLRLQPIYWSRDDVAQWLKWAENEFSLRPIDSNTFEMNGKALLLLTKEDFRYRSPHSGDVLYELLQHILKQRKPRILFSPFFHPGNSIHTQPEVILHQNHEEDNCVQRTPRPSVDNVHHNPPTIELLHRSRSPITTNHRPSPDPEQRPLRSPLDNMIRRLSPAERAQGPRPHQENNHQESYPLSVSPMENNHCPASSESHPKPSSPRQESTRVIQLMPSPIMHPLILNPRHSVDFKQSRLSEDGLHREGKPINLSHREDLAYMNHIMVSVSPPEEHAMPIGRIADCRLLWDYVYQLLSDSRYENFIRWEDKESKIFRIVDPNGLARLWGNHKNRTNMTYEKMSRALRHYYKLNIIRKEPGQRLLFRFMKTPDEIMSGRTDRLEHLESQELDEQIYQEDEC
# HSF1, sequence (Q00613 whole entry): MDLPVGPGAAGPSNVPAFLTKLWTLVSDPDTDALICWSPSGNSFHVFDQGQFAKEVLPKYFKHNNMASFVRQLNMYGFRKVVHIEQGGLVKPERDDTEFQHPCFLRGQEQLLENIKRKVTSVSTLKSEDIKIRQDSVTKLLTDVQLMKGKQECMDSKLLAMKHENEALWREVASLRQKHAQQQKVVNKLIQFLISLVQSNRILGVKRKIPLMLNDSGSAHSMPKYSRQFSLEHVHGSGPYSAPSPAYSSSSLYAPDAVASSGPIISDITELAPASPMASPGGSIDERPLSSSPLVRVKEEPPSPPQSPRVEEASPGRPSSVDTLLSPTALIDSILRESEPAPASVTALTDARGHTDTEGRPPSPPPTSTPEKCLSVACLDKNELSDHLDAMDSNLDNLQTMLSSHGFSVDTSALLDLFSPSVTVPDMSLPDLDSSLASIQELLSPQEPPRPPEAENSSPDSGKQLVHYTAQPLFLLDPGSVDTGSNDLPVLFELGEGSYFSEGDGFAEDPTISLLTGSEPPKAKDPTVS
# CRX, sequence (O43186 whole entry): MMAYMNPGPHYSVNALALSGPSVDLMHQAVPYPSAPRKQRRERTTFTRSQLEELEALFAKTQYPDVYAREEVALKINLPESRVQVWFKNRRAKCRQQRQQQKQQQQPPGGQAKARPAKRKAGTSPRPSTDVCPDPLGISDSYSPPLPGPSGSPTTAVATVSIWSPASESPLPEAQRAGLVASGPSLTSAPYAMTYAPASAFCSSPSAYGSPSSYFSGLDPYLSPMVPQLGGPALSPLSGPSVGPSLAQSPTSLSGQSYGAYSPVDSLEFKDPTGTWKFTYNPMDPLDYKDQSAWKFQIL
# ETV1, sequence (P50549 whole entry): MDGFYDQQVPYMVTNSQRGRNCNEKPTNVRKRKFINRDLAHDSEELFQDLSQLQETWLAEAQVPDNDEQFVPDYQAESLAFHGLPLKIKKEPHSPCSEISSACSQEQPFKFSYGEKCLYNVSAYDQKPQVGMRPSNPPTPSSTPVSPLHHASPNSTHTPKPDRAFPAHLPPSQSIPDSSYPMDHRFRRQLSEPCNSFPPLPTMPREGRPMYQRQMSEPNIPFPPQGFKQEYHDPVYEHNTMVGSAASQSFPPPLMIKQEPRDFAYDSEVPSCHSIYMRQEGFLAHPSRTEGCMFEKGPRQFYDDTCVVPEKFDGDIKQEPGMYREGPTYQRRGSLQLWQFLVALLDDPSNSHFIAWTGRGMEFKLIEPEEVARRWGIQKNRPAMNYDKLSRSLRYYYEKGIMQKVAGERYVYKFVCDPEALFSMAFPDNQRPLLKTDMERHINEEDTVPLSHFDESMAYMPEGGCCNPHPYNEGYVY
# ELF4, sequence (Q99607 whole entry): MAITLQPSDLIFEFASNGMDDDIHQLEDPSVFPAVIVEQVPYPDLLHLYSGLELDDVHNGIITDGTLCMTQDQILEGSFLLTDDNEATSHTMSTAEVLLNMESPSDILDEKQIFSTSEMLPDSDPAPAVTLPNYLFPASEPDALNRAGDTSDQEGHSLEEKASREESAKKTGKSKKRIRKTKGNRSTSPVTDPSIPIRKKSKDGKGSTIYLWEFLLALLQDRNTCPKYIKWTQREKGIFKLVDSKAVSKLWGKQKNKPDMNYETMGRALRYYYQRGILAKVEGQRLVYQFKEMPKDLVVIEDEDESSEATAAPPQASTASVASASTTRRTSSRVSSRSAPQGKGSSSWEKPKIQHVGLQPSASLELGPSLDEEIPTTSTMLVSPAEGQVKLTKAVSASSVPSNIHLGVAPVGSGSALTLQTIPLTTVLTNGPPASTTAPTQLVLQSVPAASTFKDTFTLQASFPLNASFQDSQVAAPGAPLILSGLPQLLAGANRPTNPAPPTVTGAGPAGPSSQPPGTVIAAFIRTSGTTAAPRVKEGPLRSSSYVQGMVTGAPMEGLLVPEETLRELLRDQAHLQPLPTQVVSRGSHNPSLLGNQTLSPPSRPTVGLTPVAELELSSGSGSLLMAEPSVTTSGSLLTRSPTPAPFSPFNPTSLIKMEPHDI
sequence,measurement,setting,value
TGACCT,binding signal,FEV,"1.69 fold enrichment (6-mer frequency, TF over GST control)"
same,binding signal,ETV5,"1.68 fold enrichment (6-mer frequency, TF over GST control)"
same,binding signal,HSF1,"1.5 fold enrichment (6-mer frequency, TF over GST control)"
same,binding signal,SPIC,"1.79 fold enrichment (6-mer frequency, TF over GST control)"
same,binding signal,ELF4,"1.82 fold enrichment (6-mer frequency, TF over GST control)"
same,binding signal,ELK4,"1.74 fold enrichment (6-mer frequency, TF over GST control)"
same,binding signal,ETV2,"1.65 fold enrichment (6-mer frequency, TF over GST control)"
same,binding signal,ELF3,"1.68 fold enrichment (6-mer frequency, TF over GST control)"
same,binding signal,CRX,"1.36 fold enrichment (6-mer frequency, TF over GST control)"
same,binding signal,ETV1,"1.88 fold enrichment (6-mer frequency, TF over GST control)"
same,binding signal,ERF,"1.66 fold enrichment (6-mer frequency, TF over GST control)"
same,binding signal,ETV3L,"1.83 fold enrichment (6-mer frequency, TF over GST control)"
same,binding signal,ETS2,"1.72 fold enrichment (6-mer frequency, TF over GST control)"
same,binding signal,SPDEF,"1.74 fold enrichment (6-mer frequency, TF over GST control)"
same,binding signal,ETV7,"1.75 fold enrichment (6-mer frequency, TF over GST control)"
same,binding signal,ELF5,"1.73 fold enrichment (6-mer frequency, TF over GST control)"
same,binding signal,ETV3,"1.59 fold enrichment (6-mer frequency, TF over GST control)"
same,binding signal,ETV6,"1.66 fold enrichment (6-mer frequency, TF over GST control)"

# From PMC7862700, “An all-to-all approach to the identification of sequence-specific readers for epigenetic DNA modifications on cytosine”
